Assay outcomes: PubChem BioAssay, Broad Institute
Pf Dd2 growth – blocks growth of Plasmodium falciparum Dd2 parasites; P. falciparum Dd2 growth, SYBR Green, 72 h; active compounds read low; activity change, % at 10 µM; 94,000 compounds, 2.3% hits; AID 1159554; in the data active means activity change below about -80%; inconclusive means no clear call, values can overlap the other calls
T cruzi growth-1 – inhibitors of T. cruzi proliferation | inhibition, % at 8.34 µM | 77,000 compounds, 5.9% hits | T. cruzi beta-gal in NIH3T3, GalScreen luminescence, 90 h;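 active means mean inhibition above about 93%, with at least 55% of replicates each passing it, limit read from the data, passing the limit was not always enough; inconclusive means only one of those two conditions holds; inactive means neither condition holds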
C diff growth – blocks growth of Clostridium difficile. Clostridium difficile clinical isolate growth, OD600, 24 h; active compounds read low. 86,000 compounds, 0.25% hits. AID 1259249. growth activity, negative = inhibition, % at 16 µg/mL (by protocol);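 active means mean growth activity at or below -80% and every replicate also at or below -80%; inconclusive means mean at or below -80% but some replicate above -80%; inactive means mean growth activity above -80%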;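 further: 0% = DMSO wells and -100% = levofloxacin 16 µg/mL wells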
T cruzi growth-2 – Trypanosoma cruzi proliferation inhibition | shares compounds with T cruzi growth-1 | T. cruzi beta-gal in NIH3T3, GalScreen luminescence, 90 h | inhibition, % at 8.35 µM | 5,600 compounds, 72% hits;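 active means mean replicate inhibition above about 95% and at least 55% of replicates individually reaching it, limit read from the data; inconclusive means only one of the two criteria is met; inactive means neither criterion is met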
T cruzi growth-3 – Trypanosoma cruzi proliferation inhibition. inhibition, % at 2.09 µM. shares compounds with T cruzi growth-1. T. cruzi beta-gal in NIH3T3, GalScreen luminescence, 90 h. AID 651740. 5,600 compounds, 21% hits;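 active means mean inhibition above about 95%, with at least 55% of replicates also reaching it, limit read from the data; inconclusive means meets just one of the two conditions; inactive means meets neither condition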;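 further: plate controls were neutral control median for no effect and positive control median for full effect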
3T3 cytotox – cytotoxicity in mouse NIH/3T3 fibroblasts; shares compounds with T cruzi growth-1; NIH/3T3 viability, CellTiter-Glo ATP luminescence, 90 h; cytotoxicity (signal decrease), % at 8.35 µM; 5,600 compounds, 14% hits; AID 651742;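 active means mean signal decrease across replicates above about 35% based on untreated-well scatter, with enough replicates individually passing, limit read from the data; inconclusive means no rule stated though some were filed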;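 further: 0% = median of neutral control wells and 100% = median of positive control wells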
NIH3T3 tox 2 – kills mouse NIH/3T3 fibroblasts | inhibition, % at 24.9 µM | NIH/3T3 viability, CellTiter-Glo ATP luminescence, 90 h | AID 651744 | 5,600 compounds, 56% hits | shares compounds with T cruzi growth-1;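 active means mean loss of cell viability signal at or above a set limit, and enough replicates individually reaching it; inconclusive means meets only the mean limit or only the replicate share; inactive means meets neither condition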;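 further: 0% = median of neutral control wells and 100% = median of positive control wells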
An asterisk follows results filed as active; ? = inconclusive; . = no result shown; + = active, no number. Compounds with a hit are over-represented: about 6.7% of the library has one in this group of screens.

SMILES	Pf Dd2 growth	T cruzi growth-1	C diff growth	T cruzi growth-2	T cruzi growth-3	3T3 cytotox	NIH3T3 tox 2
C[C@H](CO)N1C[C@H](C)[C@H](CN(C)Cc2ccc(C(=O)O)cc2)Oc2c(NS(=O)(=O)c3cn(C)cn3)cccc2C1=O	-2	?	-8	76	4	-3	5
N#Cc1cccc(-c2ccc([C@H]3[C@@H](CO)N[C@@H]3CNC(=O)C3CCCC3)cc2)c1	-16	.	3	.	.	.	.
C[C@@H]1CN([C@@H](C)CO)C(=O)c2cc(NC(=O)Cn3cnnn3)ccc2O[C@@H]1CN(C)Cc1ccc(C(=O)O)cc1	13	-119	.	.	.	.	.
CO[C@H]1CN(C)C(=O)c2cc(NC(=O)CC(F)(F)F)ccc2OC[C@H](C)N(CCC(F)(F)F)C[C@@H]1C	12	10	.	.	.	.	.
C[C@H]1CCCCO[C@H](CN(C)C(=O)Nc2ccc(C(F)(F)F)cc2)[C@@H](C)CN([C@@H](C)CO)C(=O)c2cc(NC(=O)Cc3ccccc3)ccc2O1	-89*	?	1	101*	113*	30	17
COc1ccc(CN2C[C@H](C)[C@@H](OC)CN(C)C(=O)c3cc(NC(=O)C4CC4)ccc3OC[C@@H]2C)cc1	-21	12	.	.	.	.	.
O=C(C[C@@H]1C[C@@H]2c3cc(NC(=O)Nc4ccccc4)ccc3O[C@@H]2[C@H](CO)O1)NCc1ccccc1	-46	59	-14	.	.	.	.
CO[C@@H]1CN(C)C(=O)c2cc(NC(=O)C3CCCCC3)ccc2OC[C@@H](C)NC[C@@H]1C	-11	53	.	.	.	.	.
CCN1[C@H](C(=O)N[C@H](C)c2ccccc2)[C@@H](CO)[C@@H]2Cn3c(ccc(-c4cccc(F)c4)c3=O)[C@@H]21	-9	76	2	.	.	.	.
C[C@H]1CN([C@@H](C)CO)C(=O)c2c(c3ccccc3n2C)-c2ccccc2CO[C@H]1CN(C)C(=O)[C@H]1CCCN1C	-34	-10	-2	.	.	.	.
COc1ccc(NC(=O)N(C)C[C@@H]2OCCCC[C@H](C)Oc3ccc(NC(=O)Nc4ccc(C(F)(F)F)cc4)cc3C(=O)N([C@@H](C)CO)C[C@H]2C)cc1	62	97*	11	111*	?	-21	?
C[C@@H]1CN([C@H](C)CO)C(=O)c2cccc(NC(=O)C3CCOCC3)c2O[C@H]1CN(C)Cc1ccc(Oc2ccccc2)cc1	-39	?	-2	102*	52	27	4
C/C=C/c1ccc([C@@H]2[C@H]3CN(C(=O)Nc4ccc(F)cc4)CCCCN3[C@H]2CO)cc1	-11	?	31	112*	74	33	106*
CCC(=O)NC[C@H]1[C@H](c2ccc(C3=CCCC3)cc2)[C@H](CO)N1C(=O)C1CC1	-5	52	-2	.	.	.	.
C[C@H](CO)N1C[C@H](C)[C@H](CN(C)S(=O)(=O)c2ccc(F)cc2)Oc2cc(C#Cc3ccncc3)ccc2S1(=O)=O	-84*	114*	9	92	45	?	65*
O=C(NCC1CC1)[C@H]1[C@H](CO)[C@H]2Cn3c(cccc3=O)[C@H]2N1C(=O)Nc1ccccc1	.	40	3	.	.	.	.
COC(=O)[C@H]1[C@H](CO)[C@H]2Cn3c(ccc(-c4ccccc4)c3=O)[C@H]2N1Cc1cccc(F)c1	-7	87	3	.	.	.	.
C[C@H]1CCCCO[C@@H](CN(C)C(=O)Nc2ccccc2)[C@@H](C)CN([C@@H](C)CO)C(=O)c2cc(NC(=O)Nc3ccccc3)ccc2O1	-20	?	-6	110*	10	-6	18
Cc1ccc(S(=O)(=O)N(C)C[C@H]2OCCCC[C@H](C)Oc3ccc(NS(=O)(=O)c4ccc(Cl)cc4)cc3C(=O)N([C@H](C)CO)C[C@H]2C)cc1	-68	108*	5	97*	109*	-23	?
COc1ccc(NC(=O)N2CCCCN3[C@@H](CO)[C@H](c4ccc(C#CCC(C)C)cc4)[C@@H]3C2)cc1	-78	114*	-5	98*	106*	118*	103*
O=C(Nc1ccc(F)cc1)N1CCCCN2[C@H](C1)[C@@H](c1ccc(-c3ccccc3F)cc1)[C@@H]2CO	27	85	41	.	.	.	.
COc1ccccc1S(=O)(=O)N(C)C[C@H]1Oc2ncc(-c3ccc(C)cc3)cc2C(=O)N([C@H](C)CO)C[C@@H]1C	-39	99*	18	99*	71	64*	37*
O=C(c1ccccn1)N1CC(=O)N2[C@H](CO)[C@H](c3ccc(C#Cc4ccccc4)cc3)[C@H]2C1	-42	.	-3	.	.	.	.
C[C@H]1CCCCO[C@@H](CN(C)C(=O)C2CCCCC2)[C@@H](C)CN([C@@H](C)CO)C(=O)c2cc(NC(=O)Nc3ccc(F)cc3)ccc2O1	-85*	?	-4	111*	24	-7	7
Cc1ccc(S(=O)(=O)Nc2ccc3c(c2)CC(=O)N([C@H](C)CO)C[C@@H](C)[C@H](CN(C)Cc2ccc4c(c2)OCO4)O3)cc1	50	104*	-14	106*	55	14	25*
SMILES	Pf Dd2 growth	T cruzi growth-1	C diff growth	T cruzi growth-2	T cruzi growth-3	3T3 cytotox	NIH3T3 tox 2
C[C@@H]1CN([C@@H](C)CO)C(=O)c2cc(C#CC3CC3)cnc2O[C@H]1CN(C)S(=O)(=O)c1cccc(F)c1	-38	-52	.	.	.	.	.
C/C=C/c1ccccc1[C@H]1[C@@H](CO)N(C(=O)Nc2ccccc2F)[C@H]1C#N	2	.	16	.	.	.	.
O=C(C1CC1)N1CCCCN2[C@H](CO)[C@H](c3ccc(C#CC4CC4)cc3)[C@H]2C1	-2	82	-7	.	.	.	.
COc1cc(CN2CC3(CN(C(=O)Nc4cccc(F)c4)C3)c3c(n(C)c4cc(OC)ccc34)[C@H]2CO)cc(OC)c1	-67	.	49	.	.	.	.
C[C@H](CO)N1C[C@H](C)[C@@H](CN(C)C)Oc2cc(-c3cccc(F)c3)ccc2S1(=O)=O	.	-18	-4	.	.	.	.
COc1ccc(S(=O)(=O)N(C)C[C@@H]2Oc3ccc(NC(=O)C4CCCCC4)cc3CC(=O)N([C@@H](C)CO)C[C@H]2C)cc1	-41	54	0	.	.	.	.
CO[C@H]1CN(C)C(=O)c2cc(NC(=O)C3CCC3)ccc2OC[C@H](C)N(Cc2cccnc2)C[C@@H]1C	22	87	.	.	.	.	.
C[C@H](CO)N1C[C@H](C)[C@H](CN(C)C(=O)Nc2cccc3ccccc23)Oc2c(NC(=O)c3cnccn3)cccc2C1=O	0	37	-1	.	.	.	.
COc1ccccc1C#Cc1ccc2c(c1)O[C@@H](CN(C)Cc1ccncc1)[C@@H](C)CN([C@@H](C)CO)S2(=O)=O	?	123*	-1	101*	101*	10	40*
Cc1ccccc1-c1ccc([C@H]2[C@@H](CO)N3CCCCN(C(=O)NC4CCCC4)C[C@H]23)cc1	-31	115*	-1	108*	99*	20	106*
